Source: ChEMBL document CHEMBL1961873, “Compounds: GSK PKIS; Assays: Nanosyn kinase panel” (2012)

Tests used:
[1] = biological target: T1, Tyrosine-protein kinase ITK/TSK (Homo sapiens) (UniProt Q08881); conditions: at 1 µM;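 note: values are mean percent inhibition of ITK from the GSK PKIS screen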
T1 sequence (whole entry): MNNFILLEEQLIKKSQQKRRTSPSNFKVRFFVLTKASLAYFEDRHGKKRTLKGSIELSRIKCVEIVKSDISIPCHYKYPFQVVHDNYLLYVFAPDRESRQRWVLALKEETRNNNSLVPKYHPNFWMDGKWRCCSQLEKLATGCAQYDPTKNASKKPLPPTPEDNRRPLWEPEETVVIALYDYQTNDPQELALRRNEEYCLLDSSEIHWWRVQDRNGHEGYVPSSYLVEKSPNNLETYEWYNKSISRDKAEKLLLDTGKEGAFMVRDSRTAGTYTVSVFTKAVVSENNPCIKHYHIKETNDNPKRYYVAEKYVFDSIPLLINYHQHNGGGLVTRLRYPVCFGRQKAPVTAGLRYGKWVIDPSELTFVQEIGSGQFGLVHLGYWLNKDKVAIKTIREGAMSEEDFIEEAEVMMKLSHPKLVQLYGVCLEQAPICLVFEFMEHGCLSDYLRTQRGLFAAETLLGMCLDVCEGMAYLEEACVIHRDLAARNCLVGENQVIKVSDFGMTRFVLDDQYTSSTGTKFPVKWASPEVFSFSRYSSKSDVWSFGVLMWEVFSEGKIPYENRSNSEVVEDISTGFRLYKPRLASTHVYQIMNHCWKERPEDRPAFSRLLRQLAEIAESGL

[2] = biological target: Tyrosine-protein kinase JAK1 (Homo sapiens) (UniProt P23458); conditions: at 0.1 µM
[3] = biological target: Tyrosine-protein kinase JAK1 (Homo sapiens) (UniProt P23458); conditions: at 1 µM
[4] = biological target: Tyrosine-protein kinase JAK2 (Homo sapiens) (UniProt O60674); conditions: at 0.1 µM
[5] = biological target: Tyrosine-protein kinase JAK2 (Homo sapiens) (UniProt O60674); conditions: at 1 µM
[6] = biological target: T2, Tyrosine-protein kinase JAK3 (Homo sapiens) (UniProt P52333); conditions: at 0.1 µM
T2 sequence (whole entry): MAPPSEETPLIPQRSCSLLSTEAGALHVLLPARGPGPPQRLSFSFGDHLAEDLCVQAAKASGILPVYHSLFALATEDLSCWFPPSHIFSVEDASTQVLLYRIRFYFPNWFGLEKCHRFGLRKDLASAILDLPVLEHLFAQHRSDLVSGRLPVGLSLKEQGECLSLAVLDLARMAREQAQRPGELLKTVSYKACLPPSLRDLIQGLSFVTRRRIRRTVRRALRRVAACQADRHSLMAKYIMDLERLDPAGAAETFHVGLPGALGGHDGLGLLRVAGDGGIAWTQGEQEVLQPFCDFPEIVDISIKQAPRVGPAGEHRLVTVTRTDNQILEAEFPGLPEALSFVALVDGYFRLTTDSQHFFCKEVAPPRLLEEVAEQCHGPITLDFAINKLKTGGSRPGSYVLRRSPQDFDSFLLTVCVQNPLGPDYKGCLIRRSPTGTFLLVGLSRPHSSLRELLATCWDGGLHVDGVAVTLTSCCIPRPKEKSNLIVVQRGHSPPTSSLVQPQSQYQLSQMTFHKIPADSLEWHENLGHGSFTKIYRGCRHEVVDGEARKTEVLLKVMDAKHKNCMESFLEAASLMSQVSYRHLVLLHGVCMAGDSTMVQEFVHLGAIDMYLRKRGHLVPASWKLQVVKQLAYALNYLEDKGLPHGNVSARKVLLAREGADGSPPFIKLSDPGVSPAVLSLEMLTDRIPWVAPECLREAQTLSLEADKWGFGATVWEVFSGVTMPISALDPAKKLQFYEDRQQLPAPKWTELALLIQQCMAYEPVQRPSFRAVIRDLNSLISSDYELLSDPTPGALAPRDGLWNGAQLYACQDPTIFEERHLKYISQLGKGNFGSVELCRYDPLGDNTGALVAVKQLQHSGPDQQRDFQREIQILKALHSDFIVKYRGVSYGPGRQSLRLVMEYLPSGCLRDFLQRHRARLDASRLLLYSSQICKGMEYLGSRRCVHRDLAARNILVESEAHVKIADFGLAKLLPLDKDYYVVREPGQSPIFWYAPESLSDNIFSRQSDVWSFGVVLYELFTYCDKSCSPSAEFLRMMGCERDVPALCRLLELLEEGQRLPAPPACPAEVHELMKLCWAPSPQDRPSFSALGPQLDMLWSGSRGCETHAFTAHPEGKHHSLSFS

[7] = biological target: T2, Tyrosine-protein kinase JAK3 (Homo sapiens); conditions: at 1 µM
[8] = biological target: Vascular endothelial growth factor receptor 2 (Homo sapiens) (UniProt P35968); conditions: at 0.1 µM
[9] = biological target: Vascular endothelial growth factor receptor 2 (Homo sapiens) (UniProt P35968); conditions: at 1 µM
[10] = biological target: Mast/stem cell growth factor receptor Kit (Homo sapiens) (UniProt P10721); conditions: at 0.1 µM;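 note: values are mean inhibition of KIT, from the GSK PKIS dataset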
Mast/stem cell growth factor receptor Kit (Homo sapiens), sequence (P10721 whole entry): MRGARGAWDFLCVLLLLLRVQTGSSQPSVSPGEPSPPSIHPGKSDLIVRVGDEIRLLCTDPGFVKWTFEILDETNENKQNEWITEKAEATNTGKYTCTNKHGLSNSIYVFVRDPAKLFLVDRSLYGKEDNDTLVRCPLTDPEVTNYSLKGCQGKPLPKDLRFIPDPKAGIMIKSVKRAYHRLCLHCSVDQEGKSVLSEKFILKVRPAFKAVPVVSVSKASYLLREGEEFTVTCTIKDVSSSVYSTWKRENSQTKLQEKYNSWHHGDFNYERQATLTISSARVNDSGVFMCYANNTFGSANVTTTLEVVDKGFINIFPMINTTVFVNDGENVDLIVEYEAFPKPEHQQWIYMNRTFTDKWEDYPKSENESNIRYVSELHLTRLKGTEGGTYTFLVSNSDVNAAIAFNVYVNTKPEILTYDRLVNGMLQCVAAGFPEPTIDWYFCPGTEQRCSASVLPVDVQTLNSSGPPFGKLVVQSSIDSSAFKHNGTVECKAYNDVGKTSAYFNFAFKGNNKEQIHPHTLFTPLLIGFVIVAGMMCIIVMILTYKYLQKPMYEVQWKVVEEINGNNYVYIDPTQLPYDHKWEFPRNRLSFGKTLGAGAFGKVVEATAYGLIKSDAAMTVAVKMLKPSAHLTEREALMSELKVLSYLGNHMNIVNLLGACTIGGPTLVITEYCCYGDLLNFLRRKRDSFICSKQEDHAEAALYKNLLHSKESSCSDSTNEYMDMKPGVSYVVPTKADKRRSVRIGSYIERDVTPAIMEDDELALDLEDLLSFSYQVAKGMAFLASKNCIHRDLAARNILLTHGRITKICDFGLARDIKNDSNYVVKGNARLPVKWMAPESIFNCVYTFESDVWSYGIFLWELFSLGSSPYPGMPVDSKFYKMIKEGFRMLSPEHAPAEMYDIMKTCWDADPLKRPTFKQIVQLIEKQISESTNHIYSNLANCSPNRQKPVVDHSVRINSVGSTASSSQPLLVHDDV

Vascular endothelial growth factor receptor 2 (Homo sapiens), sequence (P35968 whole entry): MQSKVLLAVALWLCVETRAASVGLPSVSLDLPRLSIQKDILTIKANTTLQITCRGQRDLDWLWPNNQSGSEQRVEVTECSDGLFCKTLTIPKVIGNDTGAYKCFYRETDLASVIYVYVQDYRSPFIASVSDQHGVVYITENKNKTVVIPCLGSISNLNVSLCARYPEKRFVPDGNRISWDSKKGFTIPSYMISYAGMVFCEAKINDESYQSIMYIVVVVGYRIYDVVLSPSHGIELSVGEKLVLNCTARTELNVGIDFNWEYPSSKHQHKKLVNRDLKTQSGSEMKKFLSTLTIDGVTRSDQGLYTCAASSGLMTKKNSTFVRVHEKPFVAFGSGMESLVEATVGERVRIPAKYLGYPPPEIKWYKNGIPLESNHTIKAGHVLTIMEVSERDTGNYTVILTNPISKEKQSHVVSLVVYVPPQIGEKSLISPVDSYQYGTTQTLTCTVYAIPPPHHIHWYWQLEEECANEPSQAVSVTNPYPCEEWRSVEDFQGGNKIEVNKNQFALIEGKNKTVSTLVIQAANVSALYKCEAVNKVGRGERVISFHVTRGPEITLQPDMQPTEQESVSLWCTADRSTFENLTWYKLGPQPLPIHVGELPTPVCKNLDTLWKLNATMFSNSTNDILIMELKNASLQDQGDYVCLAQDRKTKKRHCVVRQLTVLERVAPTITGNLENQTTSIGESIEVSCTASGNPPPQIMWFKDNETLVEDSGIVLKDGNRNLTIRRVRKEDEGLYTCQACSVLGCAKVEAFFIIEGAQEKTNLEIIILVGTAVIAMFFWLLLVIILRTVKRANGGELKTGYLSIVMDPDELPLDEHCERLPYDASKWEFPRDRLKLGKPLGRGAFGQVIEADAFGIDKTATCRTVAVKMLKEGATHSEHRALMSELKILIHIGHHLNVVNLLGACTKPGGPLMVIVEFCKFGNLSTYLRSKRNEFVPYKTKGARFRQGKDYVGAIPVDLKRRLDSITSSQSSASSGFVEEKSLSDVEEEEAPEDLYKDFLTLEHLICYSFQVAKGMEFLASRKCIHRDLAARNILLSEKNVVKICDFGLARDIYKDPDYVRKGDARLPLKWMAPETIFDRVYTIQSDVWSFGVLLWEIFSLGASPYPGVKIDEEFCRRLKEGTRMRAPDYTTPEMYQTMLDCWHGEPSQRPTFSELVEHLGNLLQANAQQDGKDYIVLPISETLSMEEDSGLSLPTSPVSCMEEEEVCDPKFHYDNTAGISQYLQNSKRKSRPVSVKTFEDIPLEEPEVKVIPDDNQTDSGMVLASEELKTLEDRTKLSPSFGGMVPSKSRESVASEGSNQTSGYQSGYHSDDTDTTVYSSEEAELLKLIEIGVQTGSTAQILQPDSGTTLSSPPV
Tyrosine-protein kinase JAK1 (Homo sapiens), sequence (P23458 whole entry): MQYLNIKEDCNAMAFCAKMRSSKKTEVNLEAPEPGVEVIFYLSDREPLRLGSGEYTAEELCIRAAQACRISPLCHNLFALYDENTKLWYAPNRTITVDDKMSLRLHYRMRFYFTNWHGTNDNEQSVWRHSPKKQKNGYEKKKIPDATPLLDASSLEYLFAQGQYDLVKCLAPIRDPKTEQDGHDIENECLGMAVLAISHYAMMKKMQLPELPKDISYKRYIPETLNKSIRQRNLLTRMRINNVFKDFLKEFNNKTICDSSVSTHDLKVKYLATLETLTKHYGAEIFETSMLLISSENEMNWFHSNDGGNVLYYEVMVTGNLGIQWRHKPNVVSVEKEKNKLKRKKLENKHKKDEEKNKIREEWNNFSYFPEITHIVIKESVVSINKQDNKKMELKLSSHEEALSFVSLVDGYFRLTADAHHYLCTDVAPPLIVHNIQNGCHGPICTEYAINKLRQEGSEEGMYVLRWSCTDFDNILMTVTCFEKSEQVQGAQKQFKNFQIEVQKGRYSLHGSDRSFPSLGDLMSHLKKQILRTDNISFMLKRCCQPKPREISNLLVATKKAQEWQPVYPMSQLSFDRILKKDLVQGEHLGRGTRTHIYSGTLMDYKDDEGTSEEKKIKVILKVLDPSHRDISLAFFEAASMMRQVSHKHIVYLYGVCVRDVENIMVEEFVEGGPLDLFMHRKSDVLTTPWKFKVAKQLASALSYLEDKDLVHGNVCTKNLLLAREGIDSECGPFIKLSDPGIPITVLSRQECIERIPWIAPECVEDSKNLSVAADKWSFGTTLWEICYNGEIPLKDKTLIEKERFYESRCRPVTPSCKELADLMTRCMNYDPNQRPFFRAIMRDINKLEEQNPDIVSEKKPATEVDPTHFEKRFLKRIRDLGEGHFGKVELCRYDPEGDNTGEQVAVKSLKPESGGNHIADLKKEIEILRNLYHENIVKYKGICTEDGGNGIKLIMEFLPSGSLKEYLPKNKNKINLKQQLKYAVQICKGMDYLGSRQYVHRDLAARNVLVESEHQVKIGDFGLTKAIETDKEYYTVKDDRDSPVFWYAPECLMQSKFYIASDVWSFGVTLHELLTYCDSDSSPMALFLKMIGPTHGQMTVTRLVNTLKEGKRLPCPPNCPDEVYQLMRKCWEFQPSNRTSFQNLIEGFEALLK
Tyrosine-protein kinase JAK2 (Homo sapiens), sequence (O60674 whole entry): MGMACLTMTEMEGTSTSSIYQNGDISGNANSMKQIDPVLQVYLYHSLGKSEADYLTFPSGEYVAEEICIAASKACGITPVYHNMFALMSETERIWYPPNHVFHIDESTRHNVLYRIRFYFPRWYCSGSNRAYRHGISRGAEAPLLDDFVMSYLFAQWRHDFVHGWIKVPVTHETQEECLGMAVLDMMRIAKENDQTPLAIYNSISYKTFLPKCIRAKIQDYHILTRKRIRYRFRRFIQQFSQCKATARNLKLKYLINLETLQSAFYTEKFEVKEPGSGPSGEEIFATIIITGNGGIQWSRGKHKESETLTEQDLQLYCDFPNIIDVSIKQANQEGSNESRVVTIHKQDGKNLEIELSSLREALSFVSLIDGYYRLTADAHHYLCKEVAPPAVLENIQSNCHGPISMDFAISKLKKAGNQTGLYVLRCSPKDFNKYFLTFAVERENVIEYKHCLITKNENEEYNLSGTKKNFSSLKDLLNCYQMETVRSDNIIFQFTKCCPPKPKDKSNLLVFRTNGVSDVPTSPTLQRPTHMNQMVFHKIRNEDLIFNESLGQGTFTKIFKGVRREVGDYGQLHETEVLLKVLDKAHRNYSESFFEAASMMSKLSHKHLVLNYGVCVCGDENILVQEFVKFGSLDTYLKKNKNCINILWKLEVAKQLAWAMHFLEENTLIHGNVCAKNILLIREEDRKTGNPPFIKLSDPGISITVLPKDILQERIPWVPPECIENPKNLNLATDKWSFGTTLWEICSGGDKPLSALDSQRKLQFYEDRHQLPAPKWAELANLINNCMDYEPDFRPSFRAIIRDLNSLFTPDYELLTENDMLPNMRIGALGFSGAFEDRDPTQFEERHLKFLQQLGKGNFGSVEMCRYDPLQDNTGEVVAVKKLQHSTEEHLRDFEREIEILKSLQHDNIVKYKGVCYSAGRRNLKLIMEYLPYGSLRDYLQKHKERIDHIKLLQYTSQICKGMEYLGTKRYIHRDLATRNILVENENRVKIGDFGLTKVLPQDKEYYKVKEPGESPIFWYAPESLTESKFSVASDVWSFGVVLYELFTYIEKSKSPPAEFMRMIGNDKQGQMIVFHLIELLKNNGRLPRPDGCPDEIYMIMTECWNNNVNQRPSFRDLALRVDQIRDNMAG

Row | SMILES | inhibition [1] [%] | inhibition [2] [%] | inhibition [3] [%] | inhibition [4] [%] | inhibition [5] [%] | inhibition [6] [%] | inhibition [7] [%] | inhibition [8] [%] | inhibition [9] [%] | inhibition [10] [%]
1 | COc1ccc2cc(-c3c(-c4ccncc4)nc(-c4ccc([S+](C)[O-])cc4C)n3C)ccc2c1 (stereo not given) | 0.95 | -3.09 | 4.21 | 0.25 | -0.49 | 0.51 | 0.61 | 8.24 | 49 | -0.44
2 | COc1cc(Nc2ncc3c(C)nc(-c4cccc(C(F)(F)F)c4)n3n2)cc(OC)c1OC | 13.5 | 3.02 | 8.95 | 1.27 | 11.1 | -0.52 | 4.91 | 4.26 | 8.61 | 11.1
3 | CCc1nccc2c1nc(-c1nonc1N)n2CC | 1.25 | 0.52 | -2.63 | 3.71 | 2.91 | 0 | 0.61 | 5.64 | 17.7 | 0.21
4 | Fc1ccc(-c2ncn(C3CCNCC3)c2-c2ccnc(Oc3ccc(Oc4ccccc4)cc3)n2)cc1 | 2.41 | 1.18 | 1.84 | 2.34 | 3.84 | 1.04 | 0.1 | 2.97 | 10.7 | 2.94
5 | O=C(Nc1ccc(Oc2ccc3[nH]c(NC(=O)c4ccccc4)nc3c2)cc1)Nc1cc(C(F)(F)F)ccc1F | 2.09 | 1.88 | 7.18 | 1.51 | 4.06 | -0.16 | 9.29 | – | – | 10.4
6 | NS(=O)(=O)c1ccc(N/N=C2\C(=O)Nc3ccc(-c4cnco4)cc32)cc1 | -0.93 | 1.96 | 6.12 | 0.38 | 5.7 | -4.76 | 24.1 | 6.94 | 39.1 | 5.83
7 | C#Cc1cccc(Nc2ncnc3ccc(OCCCCNCCS(C)(=O)=O)cc23)c1 | -2.14 | 0.29 | 13.4 | 1 | 0.71 | -4.71 | -3.57 | 14.2 | 19.6 | 4.93
8 | COc1ccc(C2=C(N3CCc4ccccc43)C(=O)NC2=O)cc1 | 2.26 | 3.92 | 7.64 | 2.9 | 3.26 | -0.7 | 1.63 | 8.98 | 14.5 | 7.63
9 | Nc1nccc(-c2c(-c3ccc(F)cc3)ncn2C2CCC(O)CC2)n1 (stereo not given) | 0.63 | -6.08 | -2.41 | -0.54 | -0.27 | 1.29 | 2.69 | 2.29 | 17.2 | -1.79
10 | CCc1cccc(CC)c1/C=C/c1cncc(C(=O)NC)c1 | 2.29 | 2.03 | – | 1.99 | 1.71 | -1.8 | 0.86 | 6.02 | 8.91 | 1
11 | COc1cc(Nc2ncc3c(C)nc(-c4cccc(Oc5ccccc5)c4)n3n2)cc(OC)c1OC | 2.18 | 1.98 | -5.12 | 0.96 | 2.54 | 0.02 | 1.74 | 2.28 | 3.61 | 3.09
12 | CNC(=O)c1cncc(/C=C/c2c(C)cccc2C)c1 | -3.29 | 0.62 | -1.32 | 2.87 | 2.41 | -3.28 | -0.59 | 3.77 | 3.51 | 10.7
13 | Fc1ccc(-c2ncn(C3CCNCC3)c2-c2ccnc(Oc3ccc4c(c3)OCO4)n2)cc1 | 3.21 | 3.3 | 4.29 | 0.42 | 1.47 | -2.3 | -2.01 | 9.3 | 12.5 | 7.99
14 | NS(=O)(=O)c1ccc(N/N=C2\C(=O)Nc3ccc(C(=O)NCCCn4ccnc4)cc32)cc1 | 3.12 | 5.06 | 23.8 | 0.1 | 4.95 | -2 | 18.8 | 8.51 | 34.1 | 4.8
15 | COc1ccc2ncn(-c3cc(O[C@H](C)c4ccccc4Cl)c(C(N)=O)s3)c2c1 | -2.51 | -3.1 | 2.15 | 1.31 | 1.04 | -7 | -5.28 | 3.61 | 13.4 | 4.64
16 | COc1ccc2cc(-c3c(-c4ccncc4)nc(-c4ccc(S(C)(=O)=O)cc4C)n3C)ccc2c1 | 1.36 | 5.05 | 11.1 | 1.62 | 1.45 | -0.96 | -0.93 | 10.7 | 47.8 | 5.09
17 | C[C@@H](Oc1cc(-n2cnc3ccc(OCC4CCN(C)CC4)cc32)sc1C(N)=O)c1ccccc1Cl | 3.2 | 8.98 | 6.05 | 1.61 | 2.26 | -1.46 | 29.3 | 7.07 | 36.4 | 5.23

Row | SMILES | inhibition [1] [%] | inhibition [2] [%] | inhibition [3] [%] | inhibition [4] [%] | inhibition [5] [%] | inhibition [6] [%] | inhibition [7] [%] | inhibition [8] [%] | inhibition [9] [%] | inhibition [10] [%]
18 | COc1cc2ncn(-c3cc(OCc4cccs4)c(C(N)=O)s3)c2cc1OC | 2.34 | 9.11 | 19.9 | 1.45 | 1.19 | -2.77 | -0.29 | 14.1 | 50.5 | 1.96
19 | CCN(CC)Cc1ccc(Nc2nccc(-c3cnn4ncccc34)n2)cc1 | -0.21 | 4.71 | 4.83 | 6.24 | 20.9 | -3.13 | 14.2 | 7.19 | 39.1 | 64.8
20 | NC(=O)c1cc(-c2ccc(F)cc2)cc(-c2ccncc2)c1N | -0.8 | 3.49 | 12.2 | 1.44 | 1.06 | -0.87 | -2.1 | 6 | 6.66 | 11.9
21 | NS(=O)(=O)c1ccc(Nc2cc(-c3ccc(O)c(F)c3)n[nH]2)cc1 | 12.4 | -7.43 | 6.94 | -0.13 | -0.37 | 0.11 | 8.25 | 4.49 | 35.3 | 20.9
22 | Fc1ccc(-c2nc3n(c2-c2ccncc2)CCS3)cc1 | -1.9 | 2.03 | 4.76 | 0.84 | 1.07 | -4.98 | -4.14 | 5.19 | 8.03 | 5.12
23 | COc1cccc(/C=N/Nc2ncnc3c2cnn3-c2cccc(OC)c2)c1 | 0.34 | 1.61 | 4.23 | 3.55 | 5.22 | -1.99 | -2.7 | 5.88 | 11.2 | 6.67
24 | C/C(Nc1ccc(S(N)(=O)=O)cc1)=C1/C(=O)Nc2ccccc21 | 4.72 | -6.57 | -1.09 | -0.57 | 0.27 | -0.45 | 6.44 | 9.11 | 44.5 | 38.4
25 | CN(c1ccc(NC(=O)Nc2c(Cl)cccc2Cl)cc1)c1ccnc(Nc2cccc(CS(C)(=O)=O)c2)n1 | 71.1 | 8.34 | 19.7 | 2.35 | 20.7 | 0.53 | 2.77 | 24.6 | 56.3 | 88.5
26 | O=C(Nc1n[nH]c2nc(-c3ccco3)ccc12)C1CC1 | 2.43 | -0.37 | -0.27 | 0.87 | 2.09 | 0.01 | 2.11 | 7.28 | 14 | 3.39
27 | CN(C)CCCNc1nccc(-c2c(-c3ccc(F)cc3)nn3cc(C(F)(F)F)ccc23)n1 | -1.31 | 0.29 | -0.9 | 0.65 | 3.68 | -2.83 | -1.89 | 6.32 | 11.3 | 3.48
28 | O=C(Nc1n[nH]c2nc(-c3ccc(O)cc3)c(Br)cc12)C1CC1 | 3.5 | 15.5 | 55 | 3.57 | 28.4 | 11.9 | 62.2 | 36.2 | 71.6 | 17.5
29 | COC(=O)Nc1nc2ccc(Sc3ccc(NC(=O)Nc4cc(C(F)(F)F)ccc4F)cc3)cc2[nH]1 | 0.87 | 0.69 | -4.92 | 32.5 | 2.1 | -1.15 | 2.49 | – | – | 1.63
30 | Cc1ccc(C(=O)NC2CCC2)cc1-c1ccc(C(=O)NCC2CC2)cc1 | 1.48 | 0.07 | 0.59 | 0.91 | 0.54 | -1.22 | 1.06 | 3.33 | 3.21 | 2.49
31 | Cc1nnc(-c2ccc(C)c(-c3ccc(C(=O)NCc4ccc(Cl)cc4)cc3)c2)o1 | -2.86 | 4.61 | 16.9 | 1.06 | 1.06 | -4.26 | -4.85 | 4.61 | 5.62 | 4.95
32 | CS(=O)(=O)CCNCc1cc(-c2cc3c(Nc4ccc(OCc5cccc(F)c5)c(Cl)c4)ncnc3s2)cs1 | 3.04 | -1.42 | 3.76 | 2.28 | 5.69 | -2.63 | -0.49 | 6.12 | 8.97 | 7.21
33 | CCc1ccc(Oc2nccc(-c3c(-c4ccc(F)cc4)ncn3C3CCNCC3)n2)cc1 | 2.38 | 4.16 | 4.5 | 1.64 | 2.94 | -1.25 | -0.22 | 5.19 | 13.5 | 4.71
34 | c1ccc(Oc2ccc(Nc3ncc(-c4ccccc4)o3)cc2)cc1 | 2.13 | 0.76 | 3.56 | 1.66 | 1.65 | -0.5 | 4.13 | 4.37 | 3.48 | 3.26
